Laboratory results from PubChem BioAssay (NCI).
This is part of a sample that, as a whole, favours compounds with a hit. Of some 79,000 tested, about 15% had one in any assay. The source made the active and inactive calls. Cut-off read from the data, not from the text of the source: active = growth inhibition above about 70%; inactive = the rest.

Assays:
[1] = NCI Yeast Anticancer Drug Screen. Data for the rad52 strain (AID 147);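 note: 0% = growth of vehicle-treated control cultures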; details: S. cerevisiae rad52 mutant growth inhibition, hits give high values
Method in brief: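 Inhibition of yeast growth, referenced to vehicle controls, was the measured output for a strain with defective DNA damage repair.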

[2] = NCI Yeast Anticancer Drug Screen. Data for the wt1 strain (AID 149);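 note: 0% = growth of vehicle-treated wt1 cultures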; details: S. cerevisiae wt1 strain (SPY 50644) growth inhibition, hits give high values
Method in brief: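 Compounds are added to wt1 yeast cultures. Growth is then measured. Inhibition is expressed relative to vehicle-treated controls.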

[3] = NCI Yeast Anticancer Drug Screen. Data for the rad50EPP+ strain (AID 151);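 note: 0% = growth of vehicle-treated control cultures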; details: S. cerevisiae rad50 mutant strain, hits give high values
Method in brief: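 Genetically defined yeast (rad50EPP+, DNA damage repair alteration) is grown with compound, and inhibition of growth is expressed relative to vehicle-treated controls.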

[4] = NCI Yeast Anticancer Drug Screen. Data for the mgt1 strain (AID 153); details: S. cerevisiae mgt1 mutant growth inhibition, hits give high values
Method in brief: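 In the mgt1 strain, test compounds were added and growth inhibition was determined relative to vehicle-treated controls.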

[5] = NCI Yeast Anticancer Drug Screen. Data for the rad50 strain (AID 155);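 note: 0% = growth of vehicle-only cultures of the same strain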; details: S. cerevisiae rad50 strain growth inhibition, hits give high values
Method in brief: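 Inhibition values express reduced yeast growth in compound-treated cultures relative to vehicle-treated controls.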

[6] = NCI Yeast Anticancer Drug Screen. Data for the mec2-1 strain (AID 157); details: S. cerevisiae mec2-1 strain, hits give high values
Method in brief: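 Each compound was tested on mec2-1 yeast, a strain altered in DNA damage repair or cell cycle control. Growth inhibition is reported relative to vehicle.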

[7] = NCI Yeast Anticancer Drug Screen. Data for the rad14 strain (AID 159);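 note: 0% = growth of vehicle-treated control cultures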; details: S. cerevisiae rad14 strain growth inhibition, hits give high values
Method in brief: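 A mutant yeast strain defective in DNA damage repair is treated with compound; inhibition of its growth is scored against untreated, vehicle-exposed cultures.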

[8] = NCI Yeast Anticancer Drug Screen. Data for the sgs1 mgt1 strain (AID 161);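 note: 0% = growth of cultures given vehicle only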; details: S. cerevisiae sgs1 mgt1 strain, hits give high values
Method in brief: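 Read-out: growth inhibition vs vehicle controls. Cells: mutant yeast strain deficient in DNA damage repair.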

[9] = NCI Yeast Anticancer Drug Screen. Data for the CLN2oe strain (AID 163);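 note: 0% = growth of vehicle-only control cultures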; details: S. cerevisiae CLN2oe strain, hits give high values
Method in brief: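 First, the altered yeast strain was treated with each compound; second, its growth was measured; finally, inhibition was derived by comparison with vehicle controls.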

[10] = NCI Yeast Anticancer Drug Screen. Data for the cln2 rad14 strain (AID 165);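 note: 0% = growth equal to vehicle treated cultures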; details: S. cerevisiae cln2 rad14 strain, hits give high values
Method in brief: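 Test compounds were added to cln2 rad14 yeast cultures; inhibition of growth was then determined by comparison with vehicle treatment.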

[11] = NCI Yeast Anticancer Drug Screen. Data for the bub3 strain (AID 167); details: S. cerevisiae bub3 mutant strain, hits give high values
Method in brief: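 Steps: expose the mutant yeast strain to compound; grow alongside vehicle-treated cultures; measure growth; express inhibition against the vehicle cultures.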

[12] = NCI Yeast Anticancer Drug Screen. Data for the wt2 strain (AID 169);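 note: 0% = growth of vehicle-treated yeast cultures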; details: S. cerevisiae wt2 strain growth inhibition, hits give high values
Method in brief: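 The panel's yeast strains carry defined changes in DNA repair or cell cycle genes. Each strain is grown with compound, and growth loss is scored relative to vehicle.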

[13] = NCI Yeast Anticancer Drug Screen. Data for the mlh1 strain (AID 171);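 note: 0% = growth of vehicle-treated control cultures of the same strain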; details: S. cerevisiae mlh1 strain growth inhibition, hits give high values
Method in brief: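 Inhibition values reflect reduced yeast growth in the presence of compound, referenced to vehicle controls, using a strain chosen for its alteration in DNA repair or cell cycle control.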

[14] = NCI Yeast Anticancer Drug Screen. Data for the sgs1 strain (AID 173);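 note: 0% = growth of vehicle-only control cultures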; details: S. cerevisiae sgs1 mutant, hits give high values
Method in brief: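 Vehicle-treated cultures served as reference for growth inhibition of a yeast strain altered in DNA damage repair or cell cycle control after compound exposure.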

[15] = NCI Yeast Anticancer Drug Screen. Data for the mlh1 rad18 strain (AID 175); details: S. cerevisiae mlh1 rad18 strain growth inhibition, hits give high values
Method in brief: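 Inhibition values reflect reduced growth of mutant yeast versus vehicle-treated controls following compound exposure; the mutations affect DNA damage repair.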

[16] = NCI Yeast Anticancer Drug Screen. Data for the rad18 strain (AID 177); details: S. cerevisiae rad18 mutant growth inhibition, hits give high values
Method in brief: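 Steps: expose repair-mutant yeast to compound; measure growth; express as inhibition relative to vehicle control.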

[17] = at 5.0 µM (retest, dose inferred, filed as 0.5)
[18] = at 50.0 µM (retest, dose inferred, filed as 5.0)

Measured: growth inhibition

CCCCc1cc(O)ccc1O
inactive: [1]; at 1.2 µM 2% | [1]; at 3.7 µM 13% | [1]; at 11.0 µM 24% | [1]; at 33.0 µM 27% | [1]; at 100.0 µM 29% | [2]; at 1.2 µM -2% | [2]; at 3.7 µM -2% | [2]; at 11.0 µM 0% | [2]; at 33.0 µM 3% | [2]; at 100.0 µM 1% | [3]; at 1.2 µM 13% | [3]; at 3.7 µM 34% | [3]; at 11.0 µM 57% | [4]; at 1.2 µM -4% | [4]; at 3.7 µM -1% | [4]; at 11.0 µM 1% | [4]; at 33.0 µM 0% | [4]; at 100.0 µM 10% | [5]; at 1.2 µM 6% | [5]; at 3.7 µM 12% | [5]; [17] -81% | [5]; at 11.0 µM 32% | [5]; at 33.0 µM 54% | [5]; at 50.0 µM 20.7% | [5]; at 100.0 µM 62% | [6]; at 1.2 µM 4% | [6]; at 3.7 µM 2% | [6]; [17] -37% | [6]; at 11.0 µM 1% | [6]; at 33.0 µM 17% | [6]; [18] -13% | [6]; at 50.0 µM 11.2% | [6]; at 100.0 µM 28% | [7]; at 1.2 µM 2% | [7]; at 3.7 µM 3% | [7]; at 11.0 µM 18% | [7]; at 33.0 µM 31% | [7]; at 100.0 µM 35% | [8]; [17] -48% | [8]; [18] 6% | [8]; at 50.0 µM 43.7% | [9]; at 1.2 µM -3% | [9]; at 3.7 µM 1% | [9]; at 11.0 µM 3% | [9]; at 33.0 µM 11% | [9]; at 100.0 µM 21% | [10]; [17] -54% | [10]; [18] -31% | [10]; at 50.0 µM 19.5% | [11]; at 1.2 µM -9% | [11]; at 3.7 µM -1% | [11]; [17] -63% | [11]; at 11.0 µM -5% | [11]; at 33.0 µM 5% | [11]; [18] 3% | [11]; at 50.0 µM 27.6% | [11]; at 100.0 µM 19% | [12]; at 1.2 µM 0% | [12]; at 3.7 µM -1% | [12]; at 11.0 µM 1% | [12]; at 33.0 µM 3% | [12]; at 100.0 µM 6% | [13]; at 1.2 µM 6% | [13]; at 3.7 µM -1% | [13]; at 11.0 µM 4% | [13]; at 33.0 µM 9% | [13]; at 100.0 µM 4% | [14]; at 1.2 µM 0% | [14]; at 3.7 µM 6% | [14]; at 11.0 µM 10% | [14]; at 33.0 µM 24% | [14]; at 100.0 µM 42% | [15]; [17] -86% | [15]; [18] 42% | [15]; at 50.0 µM 64.3% | [16]; at 1.2 µM 3% | [16]; at 3.7 µM 7% | [16]; at 11.0 µM 15% | [16]; at 33.0 µM 26% | [16]; at 100.0 µM 31%
active: [3]; at 33.0 µM 77% | [3]; at 100.0 µM 88% | [5]; [18] 87%

N#C/C(=C\c1cccc(OCc2ccccc2)c1)c1ccc([N+](=O)[O-])cc1
active: [5]; [18] 97% | [6]; [18] 96% | [15]; [18] 98%
inactive: [1]; at 1.2 µM -24% | [1]; at 3.7 µM -19% | [1]; at 11.0 µM -26% | [1]; at 33.0 µM -28% | [1]; at 100.0 µM -37% | [2]; at 1.2 µM -18% | [2]; at 3.7 µM -4% | [2]; at 11.0 µM -22% | [2]; at 33.0 µM -28% | [2]; at 100.0 µM -33% | [3]; at 1.2 µM -66% | [3]; at 3.7 µM -49% | [3]; at 11.0 µM -63% | [3]; at 33.0 µM -82% | [3]; at 100.0 µM -88% | [4]; at 1.2 µM -35% | [4]; at 3.7 µM -29% | [4]; at 11.0 µM -61% | [4]; at 33.0 µM -53% | [4]; at 100.0 µM -71% | [5]; at 1.2 µM -5% | [5]; at 3.7 µM -25% | [5]; [17] 53% | [5]; at 11.0 µM -22% | [5]; at 33.0 µM -23% | [5]; at 50.0 µM 10.9% | [5]; at 100.0 µM -23% | [6]; at 1.2 µM -88% | [6]; at 3.7 µM -74% | [6]; [17] 61% | [6]; at 11.0 µM -81% | [6]; at 33.0 µM -91% | [6]; at 50.0 µM 14.2% | [6]; at 100.0 µM -96% | [7]; at 1.2 µM -43% | [7]; at 3.7 µM -48% | [7]; at 11.0 µM -24% | [7]; at 33.0 µM -51% | [7]; at 100.0 µM -84% | [8]; [17] -10% | [8]; [18] 43% | [8]; at 50.0 µM 27.9% | [9]; at 1.2 µM 11% | [9]; at 3.7 µM -17% | [9]; at 11.0 µM -28% | [9]; at 33.0 µM -31% | [9]; at 100.0 µM -39% | [10]; [17] 33% | [10]; [18] 43% | [10]; at 50.0 µM 0.05% | [11]; at 1.2 µM -28% | [11]; at 3.7 µM -42% | [11]; [17] -5% | [11]; at 11.0 µM -37% | [11]; at 33.0 µM -40% | [11]; [18] 29% | [11]; at 50.0 µM 61.1% | [11]; at 100.0 µM -60% | [12]; at 1.2 µM -34% | [12]; at 3.7 µM -43% | [12]; at 11.0 µM -49% | [12]; at 33.0 µM -61% | [12]; at 100.0 µM -75% | [13]; at 1.2 µM -44% | [13]; at 3.7 µM -41% | [13]; at 11.0 µM -51% | [13]; at 33.0 µM -64% | [13]; at 100.0 µM -72% | [14]; at 1.2 µM -39% | [14]; at 3.7 µM -47% | [14]; at 11.0 µM -64% | [14]; at 33.0 µM -54% | [14]; at 100.0 µM -59% | [15]; [17] 50% | [15]; at 50.0 µM 15.2% | [16]; at 1.2 µM -26% | [16]; at 3.7 µM -29% | [16]; at 11.0 µM -24% | [16]; at 33.0 µM -49% | [16]; at 100.0 µM -36%
